Screens (PubChem)
DT40 TDP1 no CPT: qHTS for Inhibitors of human tyrosyl-DNA phosphodiesterase 1 (TDP1): qHTS in cells in absence of CPT; DT40 Tdp1-/- hTDP1 cells, no CPT, ATP luminescence, 48 h; Potency, µM (series often up to 46.2 µM), inactives show top-dose activity change, negative = growth inhibition, actives largely listed as inhibitors; actives 15% (n = 420,000); further: nearly all actives have a fitted effect of over 55% in size
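No-CPT arm: Tdp1-/-;hTDP1 DT40 cells (400/well) plus compounds, incubated ≥48 hr at 37 °C. Readout CellTiter-Glo luminescence.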
VP16 counter: inhibits Gal4-VP16 luciferase reporter, ROR gamma counter-screen; Drosophila S2 Gal4-VP16 UAS-luciferase, luminescence, 20 h; Potency, µM (highest dose often 53.6 µM), for inactives: top-dose activity, negative = inhibition, most hits filed as inhibitors; actives 3.5% (n = 310,000); AID 2546;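 further: Gal4-VP16 expression switched on by copper sulfate through the metallothionein promoter; nearly all actives have a fitted effect of over 50% in size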
RORgamma inh: blocks mouse ROR gamma transcriptional activity; P51450; Drosophila S2 Gal4-RORgamma UAS-luciferase reporter, 20 h; Potency, µM (highest dose often 53.6 µM), without a hit: at the highest dose activity change, negative = inhibition, hits mostly inhibitors; actives 5.4% (n = 310,000); AID 2551; further: nearly all actives have a fitted effect of over 60% in size
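Drosophila S2 cells stably expressing Gal4-DBD/mouse RORγ fusion under metallothionein promoter plus UAS-luciferase; compound 1 h, then 700 uM CuSO4 induction for 20 h at ambient temperature; inhibition read as reduced luminescence.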
TDP1 cell CPT: DT40-hTDP1 cell growth loss with CPT. chicken DT40 Tdp1-/-;hTDP1 cells + 20 nM CPT, ATP luminescence, 48 h. actives 12% (n = 420,000). Potency, µM (top dose mostly 46.2 µM), for the others: at the top dose activity change, negative = growth inhibition, usual class: inhibitors; further: nearly all actives have a fitted effect of over 55% in size
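Chicken DT40 Tdp1-/- cells complemented with human TDP1, 400 cells/well, exposed to compounds plus 20 nM camptothecin for at least 48 h at 37 C; viability read as ATP content by CellTiter-Glo luminescence.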
TDP1 inh: blocks human tyrosyl-DNA phosphodiesterase 1; recombinant TDP1, AlphaScreen DNA substrate cleavage; Q9NUW8; Potency, µM (series often up to 130 µM), without a hit: at the top dose activity change, negative = inhibition, usual class: inhibitors; actives 0.28% (n = 350,000); AID 485290; further: nearly all actives have a fitted effect of over 40% in size
Target sequence (Q9NUW8 whole entry, looked up): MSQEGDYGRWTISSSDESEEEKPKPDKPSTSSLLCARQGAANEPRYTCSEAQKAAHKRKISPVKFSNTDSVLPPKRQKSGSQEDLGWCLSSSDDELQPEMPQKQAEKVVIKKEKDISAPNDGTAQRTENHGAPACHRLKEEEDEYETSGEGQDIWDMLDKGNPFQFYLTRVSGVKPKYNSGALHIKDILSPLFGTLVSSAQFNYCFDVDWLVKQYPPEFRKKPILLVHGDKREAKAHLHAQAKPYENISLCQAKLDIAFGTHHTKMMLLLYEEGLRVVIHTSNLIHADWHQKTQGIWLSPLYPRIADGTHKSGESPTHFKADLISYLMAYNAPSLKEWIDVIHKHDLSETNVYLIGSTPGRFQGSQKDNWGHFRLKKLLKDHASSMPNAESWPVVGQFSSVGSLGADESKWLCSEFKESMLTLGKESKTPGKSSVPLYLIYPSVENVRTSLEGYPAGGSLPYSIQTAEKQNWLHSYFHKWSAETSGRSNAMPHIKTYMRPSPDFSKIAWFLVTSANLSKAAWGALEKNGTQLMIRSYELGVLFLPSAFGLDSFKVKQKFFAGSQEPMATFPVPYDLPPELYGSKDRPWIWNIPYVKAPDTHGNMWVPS
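Recombinant human Tdp1 (E. coli-expressed, 1 nM final) preincubated with compounds 15 min at room temperature, then 5'-biotin/3'-phosphotyrosine-FITC DNA substrate (15 nM final) added for 5 min. AlphaScreen beads (10 ug/ml final) added 10 min; cleavage lowers signal.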
Active calls of the source: *; ? = inconclusive; · = not tested or not shown; [ ] = another dose, or the depositor's remark. Hits are enriched below; roughly 19% of the tested compounds scored in any of these assays. The call rests on the fitted dose curve; in most records, active means well fitted curve in the direction sought with a large enough effect; inconclusive means small, poorly fitted or top-dose-only effect, or another doubt; inactive means no such curve, though single readings can be large; an effect the other way counts as inactive or inconclusive. On the % scale 0 is the no-effect control and ±100 the full control effect; potency means the concentration at half of the fitted maximal effect.

SMILES	DT40 TDP1 no CPT	VP16 counter	RORgamma inh	TDP1 cell CPT	TDP1 inh
S=C(c1c[nH]c2ccccc12)N1CCOCC1	-8.0%	2.7%	20.1%	?	-2.4%
CCc1ccc(OCc2n[nH]c(=S)n2C(C)CCCC(C)C)cc1 (stereo not drawn)	?	-22.2%	6.31µM*	?	7.7%
CCC(=O)N1CCN(c2ccc(Cl)cc2NC(=O)c2ccc([N+](=O)[O-])o2)CC1	?	-23.1%	?	18.4µM*	2.6%
COc1ccc(NC(=O)c2cc(C3CCCCN3S(=O)(=O)c3cccs3)on2)c(C)c1 (stereo not drawn)	23.1µM*	·	·	?	·
COc1ccc(CN2CC(=O)N3[C@H]4c5ccc(OC)cc5OC[C@@H]4[C@H](c4ccccc4)[C@]3(C)C2=O)cc1	18.4µM*	·	·	?	2.4%
CCOC(=O)CSC1=NC(=O)/C(=C/c2ccc(OC)cc2)S1	1.3µM*	?	32.4%	1.46µM*	-2.3%
CCN(CC)C(=O)CSc1nc2ccccc2c(=O)n1CC	-23.5%	2.3%	?	?	6.6%
Cc1ccc(N=Nc2c(N)nn(-c3ccccc3)c2N)cc1	4.61µM*	27.8%	24.7%	3.66µM*	10.3%
Cc1ccc2c(c1)N(CC(=O)Nc1ccccc1F)C(=O)C(C)O2 (stereo not drawn)	-27.2%	·	·	-24.3%	·
CCOc1ccc(NC(=O)Cc2c[nH]c3ccccc23)cc1	-14.7%	·	·	-2.8%	2.8%
COc1ccc(-c2noc(CCC(=O)N3CCN(c4ccc(Cl)cc4)CC3)n2)cc1	-25.6%	·	·	-25.3%	-0.9%[56.1 µM]
CCOC(=O)c1c(CN2CCN(Cc3ccccc3)CC2)n(C)c2cc(Br)c(OC)cc12	16.4µM*	5.3%	-4.1%	?	0.7%
Cc1ccc(C)c(N2CCN(C(=O)c3ccc4nc(-c5ccco5)c(-c5ccco5)nc4c3)CC2)c1	23.1µM*	-7.0%	37.2%	?	5.8%
CC(=O)c1ccc(N2C(=O)N(Cc3ccc(F)cc3)c3ccccc3S2(=O)=O)cc1	16.4µM*	·	·	20.6µM*	4.4%
CN1C(=O)N(CC(=O)N2CCN(S(=O)(=O)/C=C/c3ccccc3)CC2)C(=O)C12CCCCC2	?	·	·	-28.7%	0.4%
CCc1c(O)nc(SC2CC(=O)N(c3ccc(F)c(Cl)c3)C2=O)[nH]c1=O (stereo not drawn)	8.5%	-0.3%	-9.4%	18.4%	4.6%
C/[N+]([O-])=C/c1c(OCc2ccccc2)ccc2ccccc12	23.1µM*	0.0%	40.7%	-0.9%	·
Cc1ccc(S(=O)(=O)N2CCN(c3nc(-n4ccnn4)nc4ccccc34)CC2)cc1	15.8µM*	·	·	12.6µM*	·
COc1cc2ccccc2cc1C(=O)OCC(=O)Nc1ccc(Br)cc1	?	·	·	7.94µM*	·
O=[N+]([O-])c1cccc(/C=N/Nc2cc(N3CCOCC3)ncn2)c1	?	3.4%	10.0%	?	·
CN(c1ccc(F)cc1)S(=O)(=O)N1CCCC(C(=O)NCc2cccc(Br)c2)C1 (stereo not drawn)	11.6µM*	·	·	14.6µM*	-12.8%
CC(C)CCSc1nc(N)c(C#N)cc1C#N	18.4µM*	?	?	?	-6.9%
CCOC(=O)c1cccc(NC(=O)/C=C/c2cccc([N+](=O)[O-])c2)c1	?	4.3%	?	?	3.9%
CCOc1ccccc1NC(=O)COC(=O)c1cc(C)oc1C	-22.8%	·	·	-3.6%	0.4%
COc1ccc([C@H]2C[C@@H](n3cc(C4CC4)nn3)[C@H](O)CN2C(=O)C2CCCCC2)cc1	-29.8%	·	·	-20.9%	·
CCOC(=O)[C@H]1[C@H]2COc3ccc(Br)cc3[C@@H]2N2C(=O)N(c3ccc(F)cc3)C(=O)[C@@]12C	?	·	·	18.4µM*	0.6%
O=C1CC(N(O)C2CC(=O)N(Cc3ccccc3)C2=O)C(=O)N1Cc1ccccc1 (stereo not drawn)	10.3µM*	?	-16.6%	20.6µM*	-1.1%
